Reference: PubChem BioAssay
The source made the active and inactive calls.

Legend:
[1] = small molecules captured by biotinylated probe aFSTL3 – biochemical, small-molecule microarray, fluorescence 635/667, stem cell growth factor project, primary screen (AID 1064); conditions: higher = more signal;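 also: measures binding of the biotinylated anti-FSTL3 antibody to printed compounds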
[2] = binders from COS7 lysate, DM2A8 probe, primary screen, torsin A project, cell lysate, small-molecule microarray, fluorescence 635/667 (AID 1065); conditions: higher = more signal, COS7 lysate expressing mutant human TOR1A
[3] = small molecules captured by biotinylated probe aFGF2 – biochemical, small-molecule microarray, fluorescence 635/667, stem cell growth factor project, primary screen (AID 1067); conditions: higher = more signal;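 also: measures binding of biotinylated aFGF2 protein to printed compounds on slides; z-score merges feature fluorescence and signal-to-noise across triplicate slides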
[4] = small molecules captured by biotinylated probe aFGF10 – biochemical, small-molecule microarray, fluorescence 635/667, stem cell growth factor project, primary screen (AID 1071); conditions: higher = more signal;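 also: score merges 667 nm spot intensity and signal to noise from triplicate slides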
[5] = target: Neurogenic locus notch homolog protein 2 (Homo sapiens) (UniProt Q04721); assay: small molecules binding Notch2 protein – biochemical, small-molecule microarray, 635 nm fluorescence, stem cell growth factors, primary screen (AID 1073); conditions: higher = more signal
[6] = target: Pro-neuregulin-1, membrane-bound isoform (Homo sapiens) (UniProt Q02297); assay: small molecules binding neuregulin-1 protein – biochemical, small-molecule microarray, fluorescence 635/667, psychiatric disease protein project, primary screen (AID 1075); conditions: NRG1 binding, 635 nm fluorescence, higher = more signal;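 also: score combines 667 nm spot fluorescence with signal to noise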
Pro-neuregulin-1, membrane-bound isoform (Homo sapiens), sequence (Q02297 whole entry, looked up, the tested form may be a part, canonical isoform): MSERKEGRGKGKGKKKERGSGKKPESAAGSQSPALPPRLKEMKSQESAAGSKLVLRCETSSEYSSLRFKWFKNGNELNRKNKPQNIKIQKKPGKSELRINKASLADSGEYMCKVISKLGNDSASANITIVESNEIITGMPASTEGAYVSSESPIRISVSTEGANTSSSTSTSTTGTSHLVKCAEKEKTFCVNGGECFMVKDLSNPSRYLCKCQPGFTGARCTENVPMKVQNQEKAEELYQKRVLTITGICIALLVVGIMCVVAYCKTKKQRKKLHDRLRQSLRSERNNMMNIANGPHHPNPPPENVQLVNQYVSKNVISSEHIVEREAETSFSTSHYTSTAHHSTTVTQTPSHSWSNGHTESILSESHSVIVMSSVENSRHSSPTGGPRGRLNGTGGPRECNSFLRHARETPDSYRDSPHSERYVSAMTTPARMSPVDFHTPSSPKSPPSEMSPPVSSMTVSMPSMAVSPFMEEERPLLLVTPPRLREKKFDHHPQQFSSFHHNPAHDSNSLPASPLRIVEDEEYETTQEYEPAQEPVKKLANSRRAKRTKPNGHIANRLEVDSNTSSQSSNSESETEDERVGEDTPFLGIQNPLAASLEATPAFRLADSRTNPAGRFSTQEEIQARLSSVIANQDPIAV

[7] = system: Neuregulin-1 EGF-like domain; assay: small molecules binding NRG1 EGF domain – biochemical, small-molecule microarray, 635 nm fluorescence, primary screen (AID 1081); conditions: higher = more signal;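 also: binding of the protein to compounds printed on small-molecule microarray slides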
[8] = FRG1 expression reporter modulators in myotubes – cell-based, C2C12 myotubes, firefly/Renilla luciferase, luminescence, FRG1 inhibition for FSHD, primary screen (AID 1084); conditions: FRG1 promoter luciferase, higher = more signal, called active from +8 up or from −8 down
[9] = small molecules captured by biotinylated probe aFST – biochemical, small-molecule microarray, fluorescence 635/667, stem cell growth factor project, primary screen (AID 1086); conditions: higher = more signal;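 also: score merges 667 nm fluorescence with signal-to-noise of each printed compound spot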
[10] = binders of probe aHhip on microarray, primary screen, stem cell growth factor project, biochemical, small-molecule microarray, fluorescence 635/667 (AID 1087); conditions: higher = more signal;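 also: score merges spot fluorescence at 667nm with spot signal to noise ratio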
[11] = system: PRMT1 (protein arginine N-methyltransferase 1); assay: small molecules binding arginine methyltransferase PRMT1 – biochemical, small-molecule microarray, 635 nm fluorescence, primary screen (AID 1088); conditions: higher = more signal;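 also: binding of Prmt1 protein to compounds spotted on small-molecule microarray slides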
[12] = growth effects on S. cerevisiae YJM789 – YJM789 clinical isolate, OD600, 24 h, basal, primary screen (AID 1089); conditions: higher = more signal, called active from +8 up or from −8 down;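 also: growth of clinical yeast isolate S. cerevisiae YJM 789 seeded 1000 cells per well; test concentration not given here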
[13] = S. pombe growth modifiers, basal conditions – strain 972, OD600, 24 h, no modulator, primary screen (AID 1090);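 also: basal condition with compound alone and no growth modifier present; test concentration not given here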; conditions: S. pombe 972 growth, higher = more signal, called active from +8 up or from −8 down
[14] = budding yeast growth modifiers under rapamycin – strain BY4716, OD600, 96 h, primary screen (AID 1091); also: test concentration not given here; conditions: S. cerevisiae BY4716 + rapamycin, higher = more signal, called active from +8 up or from −8 down
[15] = target: Torsin-1A-interacting protein 2 (Homo sapiens) (UniProt Q8NFQ8); assay: small molecules binding lysate-expressed LULL1 – cell lysate, human LULL1 lysate, 635/667 nm fluorescence, primary screen (AID 1092); conditions: small-molecule microarray, hLULL1 lysate binding, 635 nm fluorescence; higher = more signal;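 also: probe is lysate of COS7 cells overexpressing human LULL1; score merges per-feature 667 nm fluorescence with signal-to-noise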
Torsin-1A-interacting protein 2 (Homo sapiens), sequence (Q8NFQ8 whole entry, looked up): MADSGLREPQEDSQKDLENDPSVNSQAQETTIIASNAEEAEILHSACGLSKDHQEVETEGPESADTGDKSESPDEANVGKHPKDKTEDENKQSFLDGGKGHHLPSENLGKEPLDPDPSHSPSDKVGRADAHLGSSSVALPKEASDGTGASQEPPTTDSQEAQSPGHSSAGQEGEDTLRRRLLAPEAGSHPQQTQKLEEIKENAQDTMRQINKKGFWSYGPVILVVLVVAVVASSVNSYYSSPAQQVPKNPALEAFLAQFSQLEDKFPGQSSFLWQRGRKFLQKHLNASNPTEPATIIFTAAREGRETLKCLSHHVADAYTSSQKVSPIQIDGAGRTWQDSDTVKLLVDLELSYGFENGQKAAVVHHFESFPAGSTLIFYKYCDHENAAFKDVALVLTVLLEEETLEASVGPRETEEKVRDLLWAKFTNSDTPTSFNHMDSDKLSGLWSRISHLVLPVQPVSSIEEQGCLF

[16] = optical density change of DRC41 E. coli – strain DRC41, OD650, 24 h, E. coli filamentation project, primary screen (AID 1093);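 also: MC1000 strain lacking acrAB efflux and sulA so SOS filamentation is blocked; test concentration not given here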; conditions: E. coli DRC41 growth, higher = more signal, called active from +8 up or from −8 down
[17] = probe aLefty2 binding to arrayed compounds – biochemical, biotinylated probe, 635/667 nm fluorescence, primary screen (AID 1094); conditions: small-molecule microarray, higher = more signal;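 also: score merges spot fluorescence near 667 nm with spot signal-to-noise ratio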
[18] = system: Noggin (protein binding on small-molecule microarray); assay: small molecules binding Noggin protein – biochemical, 635/667 nm fluorescence, primary screen (AID 1095); conditions: 635 nm fluorescence, higher = more signal;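 also: score merges 667 nm feature fluorescence with signal to noise over triplicate slides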
[19] = target: Neurogenic locus notch homolog protein 3 (Homo sapiens) (UniProt Q9UM47); assay: small molecules binding NOTCH3 protein – biochemical, 635/667 nm fluorescence, primary screen (AID 1096); conditions: small-molecule microarray, 635 nm fluorescence, higher = more signal
Neurogenic locus notch homolog protein 3 (Homo sapiens), sequence (Q9UM47 whole entry, looked up): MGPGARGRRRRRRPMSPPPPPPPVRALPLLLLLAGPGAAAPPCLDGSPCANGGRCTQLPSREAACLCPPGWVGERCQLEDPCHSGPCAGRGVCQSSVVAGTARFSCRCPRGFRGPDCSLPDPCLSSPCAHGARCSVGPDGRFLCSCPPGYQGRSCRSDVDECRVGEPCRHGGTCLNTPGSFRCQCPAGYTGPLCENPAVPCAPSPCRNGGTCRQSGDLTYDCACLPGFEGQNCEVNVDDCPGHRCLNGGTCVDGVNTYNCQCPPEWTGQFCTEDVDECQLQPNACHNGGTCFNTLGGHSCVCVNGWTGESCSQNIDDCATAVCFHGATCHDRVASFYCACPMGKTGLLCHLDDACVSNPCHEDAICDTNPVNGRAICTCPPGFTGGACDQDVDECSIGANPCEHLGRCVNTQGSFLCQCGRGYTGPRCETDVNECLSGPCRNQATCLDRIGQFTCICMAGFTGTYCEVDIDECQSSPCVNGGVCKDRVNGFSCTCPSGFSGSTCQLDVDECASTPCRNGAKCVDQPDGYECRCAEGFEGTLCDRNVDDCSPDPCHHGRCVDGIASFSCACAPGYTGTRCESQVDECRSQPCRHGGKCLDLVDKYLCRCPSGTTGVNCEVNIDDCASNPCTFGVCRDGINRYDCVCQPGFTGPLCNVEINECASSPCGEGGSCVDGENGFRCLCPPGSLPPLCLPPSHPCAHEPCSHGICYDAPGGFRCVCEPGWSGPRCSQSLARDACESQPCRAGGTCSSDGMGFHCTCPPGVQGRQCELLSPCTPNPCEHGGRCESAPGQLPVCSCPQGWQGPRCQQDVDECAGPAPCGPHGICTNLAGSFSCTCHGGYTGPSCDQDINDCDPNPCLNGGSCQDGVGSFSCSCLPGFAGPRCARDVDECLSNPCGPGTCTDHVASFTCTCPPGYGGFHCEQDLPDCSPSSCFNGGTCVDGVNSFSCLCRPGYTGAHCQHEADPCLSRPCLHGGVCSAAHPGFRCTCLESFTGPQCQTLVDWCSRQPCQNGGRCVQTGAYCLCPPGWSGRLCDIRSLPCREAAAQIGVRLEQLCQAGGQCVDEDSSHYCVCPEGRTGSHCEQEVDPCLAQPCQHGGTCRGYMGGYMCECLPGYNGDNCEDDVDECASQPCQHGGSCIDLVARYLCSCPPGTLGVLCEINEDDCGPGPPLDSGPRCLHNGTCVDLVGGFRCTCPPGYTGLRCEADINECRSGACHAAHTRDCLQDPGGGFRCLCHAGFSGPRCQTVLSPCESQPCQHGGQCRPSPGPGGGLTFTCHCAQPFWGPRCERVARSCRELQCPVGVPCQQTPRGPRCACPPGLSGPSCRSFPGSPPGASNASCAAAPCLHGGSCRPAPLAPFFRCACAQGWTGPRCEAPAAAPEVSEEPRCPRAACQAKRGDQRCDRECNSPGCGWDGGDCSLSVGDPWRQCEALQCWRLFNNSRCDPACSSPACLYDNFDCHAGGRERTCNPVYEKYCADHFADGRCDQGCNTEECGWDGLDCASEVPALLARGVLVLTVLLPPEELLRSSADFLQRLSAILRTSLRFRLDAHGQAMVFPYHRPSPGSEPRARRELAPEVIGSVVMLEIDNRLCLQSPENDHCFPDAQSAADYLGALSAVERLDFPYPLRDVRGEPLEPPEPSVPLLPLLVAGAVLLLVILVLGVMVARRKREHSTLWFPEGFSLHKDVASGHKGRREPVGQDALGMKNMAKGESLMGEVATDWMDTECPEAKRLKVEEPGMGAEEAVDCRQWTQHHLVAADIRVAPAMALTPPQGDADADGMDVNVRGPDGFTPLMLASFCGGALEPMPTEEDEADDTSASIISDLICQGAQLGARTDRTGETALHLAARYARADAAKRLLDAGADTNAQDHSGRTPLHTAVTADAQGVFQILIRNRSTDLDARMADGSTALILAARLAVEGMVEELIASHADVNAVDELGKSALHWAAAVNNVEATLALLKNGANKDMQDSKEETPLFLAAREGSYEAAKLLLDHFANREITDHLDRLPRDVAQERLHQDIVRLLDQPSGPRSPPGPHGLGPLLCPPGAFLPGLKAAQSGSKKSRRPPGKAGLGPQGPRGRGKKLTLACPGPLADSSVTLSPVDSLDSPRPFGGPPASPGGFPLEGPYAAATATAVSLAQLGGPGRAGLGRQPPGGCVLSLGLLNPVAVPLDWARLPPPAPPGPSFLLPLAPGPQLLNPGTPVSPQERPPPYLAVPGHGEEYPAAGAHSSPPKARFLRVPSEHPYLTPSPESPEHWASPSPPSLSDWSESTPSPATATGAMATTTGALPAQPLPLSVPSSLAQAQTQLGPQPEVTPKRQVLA

[20] = probe aEGFR binding to arrayed compounds – biochemical, biotinylated probe, 635/667 nm fluorescence, primary screen (AID 1097); conditions: small-molecule microarray, higher = more signal;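 also: probe is a biotinylated anti-EGFR antibody binding compounds printed on slides; score combines fluorescence near 667 nm and signal to noise of each spot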

Row | Compound | composite z-score [1] | composite z-score [2] | composite z-score [3] | composite z-score [4] | composite z-score [5] | composite z-score [6] | composite z-score [7] | z-score [8] | composite z-score [9] | composite z-score [10] | composite z-score [11] | z-score [12] | z-score [13] | z-score [14] | composite z-score [15] | z-score [16] | composite z-score [17] | composite z-score [18] | composite z-score [19] | composite z-score [20]
1 | [N-]=[N+]=NCc1ccccc1C[C@]1(C(N)=O)N=C(c2ccc(OCCCO)cc2)O[C@H]1c1ccccc1 | 0.124 | 0.514 | -0.0129 | 0.726 | 0.639 | 1.89 | 1.14 | -3.9 (inactive) | 1.56 | -0.201 | 1.31 | 0.458 (inactive) | -1.74 (inactive) | 2.34 (inactive) | 3.32 | 1.22 (inactive) | 0.158 | -0.593 | 0.859 | -0.02
2 | C[C@@H]1NC(=O)[C@@]23C(=O)N[C@@H](Cc4ccccc4)C2[C@H](C)[C@@]2(C)O[C@H]2C3/C=C/C/C=C\CNC(=O)[C@@H]2CCCN2C1=O (stereo not given in full) | -0.301 | 0.009 | -0.158 | 0.139 | -0.355 | -0.365 | 0.519 | 0.251 (inactive) | -0.276 | -0.249 | -0.422 | -0.498 (inactive) | -0.409 (inactive) | -0.524 (inactive) | -0.516 | -0.874 (inactive) | -0.132 | -0.044 | -0.526 | -0.266
3 | COc1ccc([Si](C)(C)[C@@H]2[C@@H](CC(=O)N(CCO)Cc3ccccc3)O[C@]3(C(=O)N(c4ccccc4)c4ccccc43)[C@H]2C)cc1 | -0.337 | 0.326 | -0.0455 | 0.276 | 0.212 | 0.954 | 1 | -2.62 (inactive) | 0.593 | -0.0994 | 1.56 | -0.14 (inactive) | 0.001 (inactive) | 0.842 (inactive) | 2.26 | 1.01 (inactive) | -0.0722 | 1.26 | 1.1 | -0.0512
4 | NC(=O)NCC#Cc1ccc2c(c1)[C@]1(C(=O)N2)[C@H](C(=O)O)[C@H]2C(=O)O[C@H](c3ccccc3)[C@H](c3ccccc3)N2[C@@H]1c1ccc(OCCO)cc1 | 0.131 | 0.35 | -0.139 | 0.0382 | 0.247 | 0.881 | 0.851 | -0.359 (inactive) | 0.718 | -0.0994 | 1.1 | 0.33 (inactive) | 0.459 (inactive) | -0.524 (inactive) | 1.37 | 0.8 (inactive) | -0.199 | 0.205 | 0.1 | -0.181
5 | O=C1N(Cc2ccccc2)c2ccccc2[C@@H]2OC(c3ccc(OCCCO)cc3)=N[C@]12Cc1ccccc1 | 0.677 | -0.603 | 0.06 | 0.569 | 0.848 | -0.329 | 1.19 | -2.82 (inactive) | 0.191 | 0.113 | 1.38 | -0.548 (inactive) | -1.14 (inactive) | 4.88 (inactive) | 2.93 | 0.8 (inactive) | 0.0759 | 0.307 | 0.804 | -0.0391
6 | COc1ccc([Si](C)(C)[C@@H]2[C@@H](CC(=O)N(CCO)Cc3ccccc3)O[C@]3(C(=O)N(Cc4cccc(N5CCOC5=O)c4)c4ccccc43)[C@H]2C)cc1 | -0.0388 | 1.02 | -0.117 | 0.476 | 0.0505 | 1.1 | 1.12 | -0.819 (inactive) | -0.0988 | -0.248 | 1.55 | -0.757 (inactive) | -0.21 (inactive) | 2.11 (inactive) | 1.96 | 1.37 (inactive) | -0.349 | 0.726 | 0.733 | -0.129
7 | C=CCNC(=O)[C@H]1[C@@H]2C(=O)O[C@@H](c3ccccc3)[C@@H](c3ccccc3)N2[C@@H](c2ccc(O)cc2)[C@]12C(=O)Nc1ccc(C#CC3(O)CCCCCC3)cc12 | 0.0935 | 1.01 | -0.0293 | 0.254 | -0.459 | 0.865 | 0.718 | -0.246 (inactive) | 0.168 | 0.312 | 1.55 | -0.494 (inactive) | 0.369 (inactive) | 0.335 (inactive) | 3.03 | -1.08 (inactive) | -0.0953 | 1.09 | 0.354 | -0.0896
8 | COCCOC(=O)N1C(=O)[C@@]2(c3cc(C#CCNC(N)=O)ccc31)[C@H](C(=O)N1CCc3cc(OC)c(OC)cc3C1)[C@H]1C(=O)O[C@H](c3ccccc3)[C@H](c3ccccc3)N1[C@@H]2c1ccccc1OCCO | -0.178 | 1.05 | -0.0908 | 0.371 | 0.749 | 0.202 | 0.869 | -0.902 (inactive) | 0.31 | -0.191 | 1.37 | -0.959 (inactive) | 0.319 (inactive) | 3.2 (inactive) | 2.14 | 1.16 (inactive) | 0.0253 | 1.36 | 1.11 | -0.0734
9 | CC(C)C(CO)N1C(=O)[C@@H]2C3C(=O)OCCC/C=C\[C@H]3OC23C=CCN(C(C)(C)C)C(=O)[C@@H]13 (stereo not given in full) | -0.0102 | -0.311 | -0.133 | -0.394 | -1.02 | -0.596 | 1.06 | -0.241 (inactive) | -0.418 | 0.0274 | -0.429 | 0.465 (inactive) | -0.415 (inactive) | 0.0032 (inactive) | 0.895 | -0.787 (inactive) | -0.259 | -0.733 | -0.354 | -0.259
